This passage reports Potency, activity change, positive = activation and max response results from PubChem BioAssay (Tox21).

Unmarked numbers belong to inactive results. Records with an inconclusive call do not appear. Activity calls are given as the source filed them. Unless noted, calls follow the shape of the dose curve; as a rule, active = well fitted curve in the direction sought with a large enough effect in the repeat runs; inconclusive = weak or mixed curves; inactive = no such curve, though single readings can be large; an effect the other way counts as inactive or inconclusive.

The nature of assay [1]: qHTS assay to identify small molecule agonists of the hypoxia (HIF-1) signaling pathway - cell viability counter screen (AID 1224844; calls by dose curve; also: nearly all actives have a fitted effect of over 50% in size; also: potency is read from the fitted curve at half-maximal effect). Put shortly: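 Luminescent ATP content (CellTiter-Glo, 30 min, room temperature) served as the viability measure in HRE-bla ME-180 cells exposed to compounds for 17 hrs in low-serum medium (0.5% dialyzed FBS).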
Assay [2] can be described thus: qHTS assay to identify small molecule agonists of H2AX - cell viability counter screen (AID 1224847; calls by dose curve; also: nearly all actives have a fitted effect of over 30% in size; also: potency is read from the fitted curve at half-maximal effect). Put shortly: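 CHO-K1 wt, 1000 cells/well, o/n 37C; cpds 15 conc, 3 h 37C, 0.76% DMSO; CellTiter-Glo, 30 min RT, luminescence.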
Assay [3] is described as follows: qHTS assay to identify small molecule antagonists of the estrogen related receptor (ERR) signaling pathway from Tox21 library (AID 1224848). Also: potency is read from the fitted curve at half-maximal effect; nearly all actives have a fitted effect of over 50% in size. In short, it runs like this:
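Antagonist-mode screen of the Tox21 10K library in an NTP-provided ERR reporter cell line; 18 h compound exposure at 37 C, luminescence measured with ONE-Glo.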

Assay [4] in a line: qHTS assay to identify small molecule agonists of the estrogen related receptor (ERR) signaling pathway from Tox21 library (AID 1224849; calls by dose curve; also: % is scaled to controls: 0 for no effect and ±100 for the full control effect; nearly all actives have a fitted effect of over 15% in size). Particulars: ERR reporter cell line, ONE-Glo luciferase, 18 h; at 92.4 µM (top of the series) unless noted. In short, it runs like this:
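We plated ERR reporter cells, waited 6 h, added compounds in DMSO by pin tool and incubated them 18 h at 37 C. ONE-Glo was then added and luminescence read after 30 min.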

Assay [5] in a line: qHTS RealTime-Glo MT Cell Viability Assay in HepG2 cells - 24 hour (AID 1224867). Also: nearly all actives have a fitted effect of over 50% in size. Also: potency is read from the fitted curve at half-maximal effect. Put shortly: (§1)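 HepG2 cells were seeded at 600 cells/well together with NanoLuc luciferase and a cell-permeant prosubstrate, preincubated 5 h at 37 C/5% CO2, then pin-dosed with compounds in DMSO. Nonlytic luminescence from viable cells was read at each time point.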
Assay [6] can be described thus: qHTS RealTime-Glo MT Cell Viability Assay in HEK293 cells - 32 hour (AID 1224868). Also: nearly all actives have a fitted effect of over 50% in size. Also: potency is read from the fitted curve at half-maximal effect. In short, it runs like this: (§2)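 HEK293 cells were seeded at 600 cells/well together with NanoLuc luciferase and cell-permeant prosubstrate, preincubated 5 h at 37 C/5% CO2, then given compound in DMSO by pintool. Luminescence from viable-cell prosubstrate reduction was read repeatedly over 40 h.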

The nature of assay [7]: A CellTox Green Cytotoxicity Assay to monitor cytotoxicity in HEK293 cells - 0 hour (AID 1224869). In short, it runs like this:
(§3)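 Each value comes from one timepoint of a single continuous run in which HEK293 cells with CellTox Green were exposed to compound for up to 40 h at 37 C, dye fluorescence rising with cell death.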

A short description of assay [8]: qHTS RealTime-Glo MT Cell Viability Assay in HepG2 cells - 8 hour (AID 1224873). Also: nearly all actives have a fitted effect of over 55% in size. Also: potency is read from the fitted curve at half-maximal effect. In short, it runs like this:
(§4)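 Real-time viability: cells seeded at 600 per well together with NanoLuc and cell-permeant prosubstrate, compounds added after 5 h incubation. Luminescence tracked at 0, 8, 16, 24, 32 and 40 h of exposure.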

Assay [9] is described as follows: A CellTox Green Cytotoxicity Assay to monitor cytotoxicity in HepG2 cells - 40 hour (AID 1224879). Also: nearly all actives have a fitted effect of over 40% in size. Also: potency is read from the fitted curve at half-maximal effect. Put shortly:
(§5)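 Continuous culture of HepG2 cells with a membrane-impermeant DNA dye; rising fluorescence marks dead cells. Compound exposure lasted up to 40 h at 37 C, with reads every 8 h from 0 h.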

A short description of assay [10]: qHTS RealTime-Glo MT Cell Viability Assay in HEK293 cells - 0 hour (AID 1224880). Also: top concentration of the series differs between compounds; % is scaled to controls: 0 for no effect and ±100 for the full control effect; nearly all actives have a fitted effect of over 45% in size. Put shortly:
(§6)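 qHTS format; HEK293 cells with NanoLuc/prosubstrate reagent, 37 C/5% CO2 for 5 h pre-dosing; compounds 23 nL in DMSO; luminescence at each time point reflects viable cells.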

A short description of assay [11]: qHTS RealTime-Glo MT Cell Viability Assay in HepG2 cells - 40 hour (AID 1224870). Also: nearly all actives have a fitted effect of over 50% in size. Also: potency is read from the fitted curve at half-maximal effect. Put shortly: as §4
Assay [12] is described as follows: A CellTox Green Cytotoxicity Assay to monitor cytotoxicity in HEK293 cells - 40 hour (AID 1224871). Also: nearly all actives have a fitted effect of over 45% in size. Also: potency is read from the fitted curve at half-maximal effect. In short, it runs like this: as §3
Assay [13] can be described thus: A CellTox Green Cytotoxicity Assay to monitor cytotoxicity in HEK293 cells - 24 hour (AID 1224875). Also: nearly all actives have a fitted effect of over 45% in size. Also: potency is read from the fitted curve at half-maximal effect. As to activity change: % is scaled to controls: 0 for no effect and ±100 for the full control effect. Put shortly: as §3
Assay [14] can be described thus: A CellTox Green Cytotoxicity Assay to monitor cytotoxicity in HepG2 cells - 16 hour (AID 1224876). Also: nearly all actives have a fitted effect of over 45% in size. Also: potency is read from the fitted curve at half-maximal effect. In short, it runs like this:
as §5

Assay [15] can be described thus: qHTS RealTime-Glo MT Cell Viability Assay in HepG2 cells - 32 hour (AID 1224877). Also: nearly all actives have a fitted effect of over 55% in size. Also: potency is read from the fitted curve at half-maximal effect. Put shortly: as §1
Assay [16] is described as follows: A CellTox Green Cytotoxicity Assay to monitor cytotoxicity in HepG2 cells - 24 hour (AID 1224878). Also: nearly all actives have a fitted effect of over 45% in size. Also: potency is read from the fitted curve at half-maximal effect. As to Cytotoxicity: % is scaled to controls: 0 for no effect and ±100 for the full control effect. In short, it runs like this:
as §5

Assay [17] can be described thus: qHTS RealTime-Glo MT Cell Viability Assay in HEK293 cells - 16 hour (AID 1224872). Also: nearly all actives have a fitted effect of over 50% in size. Also: potency is read from the fitted curve at half-maximal effect. Put shortly: as §2
Assay [18] can be described thus: qHTS RealTime-Glo MT Cell Viability Assay in HEK293 cells - 40 hour (AID 1224874). Also: nearly all actives have a fitted effect of over 50% in size. Also: potency is read from the fitted curve at half-maximal effect. As to max response: % is scaled to controls: 0 for no effect and ±100 for the full control effect. Particulars: RealTime-Glo luminescence; max response: active compounds read low. Put shortly:
as §6

With `CC1(c2ccc(Oc3ccccc3)cc2)OC(=O)N(Nc2ccccc2)C1=O` (centres undefined), the Potency in assay [1] was 22 µM (active); in assay [2], 50.8 µM (active); in assay [3], 2.45 µM (active); in [5], 49.3 µM (active); in [6] it was 43.9 µM (active); in assay [8], 49.3 µM (active). Moreover, the Potency in assay [9] was 55.3 µM (active). Moreover, the activity change, positive = activation in assay [4] is -64.5%. Further, the Potency result in assay [7] and in [10] was “inactive” each time.

As to `Cc1cc(SCc2sc(-c3ccc(C(F)(F)F)c(F)c3)nc2C)ccc1OCC(=O)O`, the Potency in [1] was 12.3 µM (active); in [2], 101 µM (active). Also, the activity change, positive = activation in [4] is -21.2%. The Potency entry in assay [5], in [7], in assay [11], in [12], in [13] and in assay [14] was “inactive” each time. For the same compound, the Potency result in assay [15], in assay [16], in assay [9] and in [10] was “inactive” in each case.

Consider `CCCCCCCCCC[N+](C)(C)CCCCCCCCCC`, for which the Potency was 27.5 µM (active) in assay [1]; 40.1 µM (active) in assay [2]; 7.76 µM (active) in [5]; 1.1 µM (active) in assay [6]; 7.76 µM (active) in assay [11]; 17.4 µM (active) in [12]. For the same compound, the Potency in assay [17] is 4.36 µM (active); in [8] it was 19.5 µM (active); in assay [13], 15.5 µM (active); in assay [14] it was 12.3 µM (active); in assay [15] it was 7.76 µM (active); in assay [16], 11 µM (active). Moreover, in assay [9], the Potency is 8.71 µM (active). For the same compound, the Potency result in assay [7] and in assay [10] was “inactive” throughout.

As to `CCC(C)c1cc([N+](=O)[O-])cc([N+](=O)[O-])c1OC(=O)C=C(C)C` (centres undefined), the Potency entry in assay [1], in assay [7], in [12], in [13], in [14] and in [16] was “inactive” throughout. Further, the Potency result in [10] is “inactive”. For the same compound, the Potency is 56.6 µM (active) in assay [2]; 49 µM (active) in [5]; 21.9 µM (active) in assay [6]; 49 µM (active) in [11]; 49 µM (active) in assay [17]; 21.9 µM (active) in assay [18]. Also, in assay [15], the Potency is 49 µM (active).

For the compound `CN(C)S(=O)(=O)N(SC(F)(Cl)Cl)c1ccccc1`, the Potency is 19.5 µM (active) in assay [1]; 89.8 µM (active) in assay [2]; 11 µM (active) in assay [5]; 3.89 µM (active) in [6]; 9.77 µM (active) in [11]; 3.09 µM (active) in [12]. The Potency in assay [17] is 4.9 µM (active); in assay [8] it was 21.9 µM (active); in [18], 4.36 µM (active); in assay [13] it was 13.8 µM (active); in [15] it was 9.77 µM (active); in assay [16], 7.76 µM (active). Also, in assay [9], the Potency was 4.9 µM (active). Besides, the Potency result in [7] and in [10] was “inactive” throughout.

For the compound `[Hg+2].[I-].[I-]`, the Potency in assay [1] was 1.95 µM (active); in [2] it was 8 µM (active); in assay [5], 9.77 µM (active); in assay [6], 3.09 µM (active); in [11], 12.3 µM (active); in assay [12] it was 21.9 µM (active). Besides, the Potency in [17] was 3.47 µM (active); in assay [8], 12.3 µM (active); in [18], 2.45 µM (active); in [13], 24.5 µM (active); in [14], 12.3 µM (active); in assay [15] it was 11 µM (active). Also, the values for the Potency in assay [16] and in assay [9] were 11 µM (active) and 6.16 µM (active), respectively. Moreover, the Potency result in assay [7] is “inactive”.

On to `O=[N+]([O-])c1ccc2ccc3cccc4ccc1c2c34`, for which the Potency in assay [1] is 34.7 µM (active). Moreover, the Potency result in assay [2], in [5], in assay [6], in assay [11], in assay [17] and in assay [8] was “inactive” each time. In addition, the Potency entry in assay [14], in assay [15], in assay [16] and in [10] was “inactive” each time. In addition, the max response in assay [18] was -23.8%.
